Assay results published in PubChem BioAssay (NCATS).
“And” between values parts separate entries of the source, which are not always exact repeats. Equal values may be shown once. Inconclusive results are not listed. The source made the active and inactive calls. Unless noted, calls come from the whole dose curve; as a rule, active = well fitted curve in the direction sought with a large enough effect; inconclusive = small, poorly fitted or top-dose-only effect, or another doubt; inactive = no such curve, though single readings can be large; an effect the other way counts as inactive or inconclusive.

What was measured:
[1] = target: Cytochrome P450 1A2 (Homo sapiens) (UniProt P05177); assay: p450-cyp1a2 (AID 410; calls by dose curve; note: potency is the fitted concentration of half-maximal effect)
In short: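 Luminescent demethylation readout: Luciferin-ME (100uM, equal to Km) turned over by 20nM CYP1A2 for 60 min at room temperature after NADPH regeneration addition, following 10 min compound preincubation. Normalization used 57 uM furafylline as full inhibition.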

[2] = target: Glucocorticoid receptor (Homo sapiens) (UniProt P04150); assay: GR-GFP Redistribution (AID 450;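 active = compounds whose dose series gives a full or clear partial fitted curve of increased nuclear translocation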; note: potency is the fitted concentration of half-maximal effect); details: U2OS GR-GFP nuclear translocation, laser cytometry, 2 h
[3] = target: Glucocorticoid receptor (Homo sapiens) (UniProt P04150); assay: GR-EFC Redistribution (AID 451; calls by dose curve; note: potency is the fitted concentration of half-maximal effect); details: CHO-K1 GR-EFC translocation, beta-gal luminescence, 2 h
In short: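 CHO-K1 cells expressing nuclear EA and GR-ED fragments of b-gal; compounds titrated up to 46 uM final, 2 h at 37 C. GR nuclear translocation read as complemented b-gal luminescence after 1 h RT detection.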

[4] = target: 3',5'-cyclic-AMP phosphodiesterase 4B (Homo sapiens) (UniProt Q07343); assay: qHTS Assay for Inhibitors of PDE-IV (AID 607; active = well fitted activation curve with a large enough effect in the main read-out, with a control signal flat, not every such curve was filed as active; note: % of control where 0% means no effect)
In short: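 Live HEK293 cells with a modified cyclic nucleotide-gated (CNG) channel report intracellular cAMP via membrane-potential dye fluorescence (ex 535/em 590 nm). Endogenous PDE-IV was targeted. Compounds were tested at up to 22.9 uM final; RO 20-1724 100 uM served as control.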

[5] = Confirmation and Secondary Assay for Modulators of Hemoglobin Beta Chain Splicing at IVS2 654 locus (AID 910);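 note: HeLa cells stably carrying EGFP split by mutant beta-globin IVS2-654 intron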;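 note: potency is the fitted concentration of half-maximal effect; potency of activators that raise GFP signal by restoring correct splicing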
In short: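 HeLa cells stably expressing EGFP interrupted by β-globin IVS2-654 intron, seeded overnight in Opti-MEM/2% FCS, then treated 2 days at 37 °C. Restored splicing read as total peak GFP intensity per well by laser scanning cytometry (488 nm excitation, 500–520 nm emission); 500 nM antisense PNA as control.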

[6] = Confirmation and Secondary Assay for Modulators of Hemoglobin Beta Chain Splicing at IVS2 705 locus (AID 930);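 note: GFP fluorescence per well restored by corrected splicing of the IVS2-705 intron in EGFP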; note: potency is the fitted concentration of half-maximal effect;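 for activation: HeLa cells stably expressing the EGFP-705 splicing reporter; % of control where 0% means no effect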
In short: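 HeLa cells stably carrying EGFP interrupted by mutant beta-globin intron 2 (IVS2-705) treated 2 days at 37C with compound; 500 nM antisense PNA as control. Correct splicing read as total peak GFP intensity per well by laser-scanning cytometry.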

[7] = target: Lysosomal acid glucosylceramidase (Homo sapiens) (UniProt P04062); assay: Glucocerebrosidase-p2 (AID 348; in the data active = potency below about 10 µM; note: potency is the fitted concentration of half-maximal effect); details: purified GBA, blue fluorogenic substrate, 40 min
In short: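 Normal human glucocerebrosidase (0.2 nM) with blue fluorogenic substrate (80 uM final) in citrate/phosphate pH 5.9 with 10mM sodium taurocholate, 0.01% tween-20; 40 min RT, NaOH/glycine stop; fluorescence Ex 365/Em 440; AC50 from a titration from 0.6 nM upwards.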

[8] = NFAT Signaling Pathway (AID 444; active = well fitted curve in either direction with a large enough effect, not every such curve was filed as active;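 note: carbachol stimulus at about its EC50 of 1 µM final; % is set by controls: 0 for no effect and ±100 for the full control effect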); details: Jurkat NFAT-bla M1, carbachol, beta-lactamase ratio, 5 h; at 7.69 µM (top of the series) unless noted
In short: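 Jurkat cells with NFAT-driven β-lactamase reporter and co-expressed M1 receptor, stimulated with carbachol (final 1 uM, ~EC50), compound titration, 5 h at 37 °C. CCF4 loaded 1 h at RT; 460/530 nm ratio gave %activity and AC50.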

[9] = Stat Signaling Pathway (AID 446; active = well fitted curve in either direction with a large enough effect, not every such curve was filed as active;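 note: ME-180 cervical cancer cells given 40 pM IL-6 alongside compound; SIE-controlled beta-lactamase reporter measured as 460/530 nm FRET emission ratio; % is set by controls: 0 for no effect and ±100 for the full control effect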)
In short: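 Overnight-plated ME-180 cells bearing a STAT Inducible Element beta-lactamase reporter; 5 h co-exposure to compound and 40 pM IL-6; values normalized to 300 pM IL-6 and 125 nM JAK inhibitor controls.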

[10] = target: ATP-dependent 6-phosphofructokinase (Trypanosoma brucei brucei) (UniProt O15648); assay: qHTS Assay to Find Inhibitors of T. brucei phosphofructokinase: hit validation (AID 492961);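 note: luminescence reports ADP formed as PFK phosphorylates fructose-6-phosphate with ATP; % is set by controls: 0 for no effect and ±100 for the full control effect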
In short: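 Inhibition of parasite PFK is measured as reduced ADP formation, quantified via luciferase after ATP depletion. Assay used 0.1 mM ATP, 0.5 mM F6P, 1.25 nM enzyme, 45 min incubation.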

[11] = S16 Schwann cell viability assay (CellTiter-Glo assay) (AID 624031); note: nearly all actives have a fitted effect of over 70% in size; note: potency is the fitted concentration of half-maximal effect
In short: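 Native S16 rat Schwann cells, 500-750 cells/well in DMEM with 10% FBS, dosed with compound after overnight culture and incubated 24h at 37 degree Celsius/5% CO2. Viability by CellTiter-Glo luminescence; % activity normalized to no-cell wells and DMSO-treated cells.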

P93_24 = assay: qHTS profiling for inhibitors of Plasmodium falciparum proliferation (AID 504749); note: nearly all actives have a fitted effect of over 60% in size; note: potency is the fitted concentration of half-maximal effect; details: P. falciparum in erythrocytes, SYBR Green DNA, 72 h; series mostly up to 28.7 µM
In short: (§1)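 Each compound contacts P. falciparum-infected red blood cells for 72 h at 37 C; lysis buffer (Tris, EDTA, saponin, Triton X, SYBR Green I) is added and fluorescence measured next morning; values normalized to controls.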

PC26 = assay: as above; details: P. falciparum in erythrocytes, SYBR Green DNA, 72 h; series mostly up to 28.7 µM
In short: as §1

CP194 = assay: as above; details: P. falciparum in erythrocytes, SYBR Green DNA, 72 h; series mostly up to 28.7 µM
In short: as §1

CP201 = assay: as above; details: P. falciparum in erythrocytes, SYBR Green DNA, 72 h; series mostly up to 28.7 µM
In short: as §1

CP250 = assay: as above; details: P. falciparum in erythrocytes, SYBR Green DNA, 72 h; series mostly up to 28.7 µM
In short: as §1

[12] = AP1 Signaling Pathway (AID 357; active = well fitted curve in either direction with a large enough effect, not every such curve was filed as active; note: % is set by controls: 0 for no effect and ±100 for the full control effect); details: ME-180 (cervical carcinoma) AP-1-bla reporter, EGF-induced, beta-lactamase ratio, 5 h; at 7.69 µM (top of the series) unless noted
In short: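 AP-1-bla ME-180 cells with beta-lactamase reporter under AP-1 response element, stimulated with EC50 EGF; compounds titrated, 5 hours at 37 degrees Celsius. CCF4 read at 460/530 nm ratio; positive and negative modulators judged by AC50.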

[13] = target: Cytochrome P450 3A4 (Homo sapiens) (UniProt P08684); assay: qHTS Assay for Activators of Cytochrome P450 3A4 (AID 885); note: nearly all actives have a fitted effect of over 65% in size
In short: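 Using 20nM recombinant human CYP3A4 in potassium phosphate (200mM), substrate Luciferin-PPXE at 25uM, luminescent luciferin detection followed a 60-min RT NADPH reaction; data scaled to 57 uM ketoconazole.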

[14] = target: Androgen receptor (Homo sapiens) (UniProt P10275); assay: qHTS assay for small molecule agonists of androgen receptor signaling (AID 588515; active = well fitted curve in the direction sought with a large enough effect in the signal ratio, with a control signal flat; the % refers to the signal ratio; note: % is set by controls: 0 for no effect and ±100 for the full control effect); details: AR-UAS-bla HEK293, beta-lactamase ratio, agonist 16 h; hits give high values
In short: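 Stimulation of an AR-responsive β-lactamase reporter in GripTite HEK293 cells was measured after 16 h compound exposure at 37 °C, via CCF4 fluorescence after 2 h RT. EC50 from Hill fits, normalized to R1881 at 30 nM.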

[15] = target: Androgen receptor (Homo sapiens) (UniProt P10275); assay: qHTS assay for small molecule antagonists of androgen receptor signaling (AID 588516; active = well fitted curve in the direction sought with a large enough effect in the signal ratio, with a control signal flat, not every such curve was filed as active; the % refers to the signal ratio; note: % is set by controls: 0 for no effect and ±100 for the full control effect)
In short: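 AR-UAS-bla-GripTite HEK 293 cells (2000/well, 5 h at 37 C) received compound titrations, then R1881 at 10 nM final; after 16 h at 37 C, CCF4 dye 2 h RT, beta-lactamase fluorescence read; IC50 from Hill fits.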

Glucocorticoid receptor (Homo sapiens), sequence (P04150 whole entry, looked up, the tested form may be a part): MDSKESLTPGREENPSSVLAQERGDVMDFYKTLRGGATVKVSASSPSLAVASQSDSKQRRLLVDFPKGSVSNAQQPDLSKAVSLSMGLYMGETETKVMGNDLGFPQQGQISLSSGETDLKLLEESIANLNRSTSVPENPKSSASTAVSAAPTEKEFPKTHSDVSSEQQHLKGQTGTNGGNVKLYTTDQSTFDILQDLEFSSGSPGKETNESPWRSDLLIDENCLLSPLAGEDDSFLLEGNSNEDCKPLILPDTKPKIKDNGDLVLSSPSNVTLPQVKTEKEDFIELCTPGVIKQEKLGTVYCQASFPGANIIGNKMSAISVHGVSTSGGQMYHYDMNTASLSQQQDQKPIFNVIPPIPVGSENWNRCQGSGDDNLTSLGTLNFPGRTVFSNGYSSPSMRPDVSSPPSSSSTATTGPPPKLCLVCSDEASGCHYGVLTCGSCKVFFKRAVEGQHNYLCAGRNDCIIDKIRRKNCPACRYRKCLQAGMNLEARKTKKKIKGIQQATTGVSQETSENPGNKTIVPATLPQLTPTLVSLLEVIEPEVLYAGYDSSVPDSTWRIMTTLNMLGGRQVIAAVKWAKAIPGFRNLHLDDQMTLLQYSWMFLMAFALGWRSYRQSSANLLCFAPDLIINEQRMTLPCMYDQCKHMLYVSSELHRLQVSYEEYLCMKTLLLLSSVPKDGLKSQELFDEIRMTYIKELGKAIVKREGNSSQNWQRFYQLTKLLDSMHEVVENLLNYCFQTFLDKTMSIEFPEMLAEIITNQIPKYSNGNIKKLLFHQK
Lysosomal acid glucosylceramidase (Homo sapiens), sequence (P04062 whole entry, looked up): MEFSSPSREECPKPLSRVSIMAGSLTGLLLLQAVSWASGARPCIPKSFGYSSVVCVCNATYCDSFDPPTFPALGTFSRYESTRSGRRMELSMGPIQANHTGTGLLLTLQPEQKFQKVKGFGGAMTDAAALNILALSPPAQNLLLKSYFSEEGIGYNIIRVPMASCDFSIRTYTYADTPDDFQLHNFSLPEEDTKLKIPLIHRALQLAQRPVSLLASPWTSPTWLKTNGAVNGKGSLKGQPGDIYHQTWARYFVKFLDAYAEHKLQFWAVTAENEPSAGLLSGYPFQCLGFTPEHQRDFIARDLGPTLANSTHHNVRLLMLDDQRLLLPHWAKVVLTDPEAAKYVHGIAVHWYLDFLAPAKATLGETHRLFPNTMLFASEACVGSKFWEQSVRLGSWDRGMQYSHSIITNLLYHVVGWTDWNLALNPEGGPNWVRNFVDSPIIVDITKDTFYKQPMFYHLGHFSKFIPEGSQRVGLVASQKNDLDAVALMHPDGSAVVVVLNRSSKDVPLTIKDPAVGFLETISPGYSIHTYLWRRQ
3',5'-cyclic-AMP phosphodiesterase 4B (Homo sapiens), sequence (Q07343 whole entry, looked up): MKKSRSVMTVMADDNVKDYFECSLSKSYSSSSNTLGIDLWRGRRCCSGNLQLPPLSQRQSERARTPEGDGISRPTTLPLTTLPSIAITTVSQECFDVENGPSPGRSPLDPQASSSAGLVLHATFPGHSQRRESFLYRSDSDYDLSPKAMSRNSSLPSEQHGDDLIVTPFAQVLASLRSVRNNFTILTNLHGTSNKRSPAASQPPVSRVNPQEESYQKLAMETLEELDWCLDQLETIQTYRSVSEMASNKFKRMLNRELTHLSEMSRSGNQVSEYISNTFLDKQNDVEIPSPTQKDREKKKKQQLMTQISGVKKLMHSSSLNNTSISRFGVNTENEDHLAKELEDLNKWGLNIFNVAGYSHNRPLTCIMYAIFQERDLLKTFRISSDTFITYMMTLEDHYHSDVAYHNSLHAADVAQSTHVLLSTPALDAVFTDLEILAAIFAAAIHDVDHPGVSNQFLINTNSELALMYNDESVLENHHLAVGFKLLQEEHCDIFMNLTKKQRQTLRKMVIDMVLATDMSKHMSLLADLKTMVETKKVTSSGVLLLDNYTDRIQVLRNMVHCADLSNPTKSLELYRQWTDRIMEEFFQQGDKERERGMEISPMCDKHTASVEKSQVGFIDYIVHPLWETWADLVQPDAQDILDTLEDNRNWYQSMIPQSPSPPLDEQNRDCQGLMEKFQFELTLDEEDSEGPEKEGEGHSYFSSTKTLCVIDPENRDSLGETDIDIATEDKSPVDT
ATP-dependent 6-phosphofructokinase (Trypanosoma brucei brucei), sequence (O15648 whole entry, looked up): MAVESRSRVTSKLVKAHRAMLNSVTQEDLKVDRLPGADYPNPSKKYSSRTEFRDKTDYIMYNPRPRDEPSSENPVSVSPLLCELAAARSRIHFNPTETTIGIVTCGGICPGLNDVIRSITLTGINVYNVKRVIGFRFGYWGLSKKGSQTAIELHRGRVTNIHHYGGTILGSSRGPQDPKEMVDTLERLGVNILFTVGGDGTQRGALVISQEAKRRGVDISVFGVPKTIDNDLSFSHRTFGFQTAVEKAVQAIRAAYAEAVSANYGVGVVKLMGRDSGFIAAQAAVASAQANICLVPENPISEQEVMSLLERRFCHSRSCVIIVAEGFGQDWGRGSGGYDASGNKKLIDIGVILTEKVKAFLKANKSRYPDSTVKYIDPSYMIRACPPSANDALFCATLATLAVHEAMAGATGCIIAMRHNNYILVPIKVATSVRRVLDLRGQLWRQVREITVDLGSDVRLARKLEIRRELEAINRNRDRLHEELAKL
Cytochrome P450 1A2 (Homo sapiens), sequence (P05177 whole entry, looked up): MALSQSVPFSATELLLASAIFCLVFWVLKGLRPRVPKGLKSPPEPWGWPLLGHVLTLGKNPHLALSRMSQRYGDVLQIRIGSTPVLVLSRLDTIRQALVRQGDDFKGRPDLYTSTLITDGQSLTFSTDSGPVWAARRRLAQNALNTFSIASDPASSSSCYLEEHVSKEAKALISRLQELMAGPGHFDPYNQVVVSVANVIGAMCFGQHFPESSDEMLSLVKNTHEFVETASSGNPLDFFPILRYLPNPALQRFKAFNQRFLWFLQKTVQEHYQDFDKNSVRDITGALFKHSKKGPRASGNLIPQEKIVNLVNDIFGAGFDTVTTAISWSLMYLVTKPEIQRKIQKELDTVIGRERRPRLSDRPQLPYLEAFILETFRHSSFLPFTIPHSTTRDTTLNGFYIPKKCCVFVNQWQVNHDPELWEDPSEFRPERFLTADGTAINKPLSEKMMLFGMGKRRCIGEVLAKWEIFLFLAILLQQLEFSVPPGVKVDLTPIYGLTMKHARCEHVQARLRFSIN
Androgen receptor (Homo sapiens), sequence (P10275 whole entry, looked up): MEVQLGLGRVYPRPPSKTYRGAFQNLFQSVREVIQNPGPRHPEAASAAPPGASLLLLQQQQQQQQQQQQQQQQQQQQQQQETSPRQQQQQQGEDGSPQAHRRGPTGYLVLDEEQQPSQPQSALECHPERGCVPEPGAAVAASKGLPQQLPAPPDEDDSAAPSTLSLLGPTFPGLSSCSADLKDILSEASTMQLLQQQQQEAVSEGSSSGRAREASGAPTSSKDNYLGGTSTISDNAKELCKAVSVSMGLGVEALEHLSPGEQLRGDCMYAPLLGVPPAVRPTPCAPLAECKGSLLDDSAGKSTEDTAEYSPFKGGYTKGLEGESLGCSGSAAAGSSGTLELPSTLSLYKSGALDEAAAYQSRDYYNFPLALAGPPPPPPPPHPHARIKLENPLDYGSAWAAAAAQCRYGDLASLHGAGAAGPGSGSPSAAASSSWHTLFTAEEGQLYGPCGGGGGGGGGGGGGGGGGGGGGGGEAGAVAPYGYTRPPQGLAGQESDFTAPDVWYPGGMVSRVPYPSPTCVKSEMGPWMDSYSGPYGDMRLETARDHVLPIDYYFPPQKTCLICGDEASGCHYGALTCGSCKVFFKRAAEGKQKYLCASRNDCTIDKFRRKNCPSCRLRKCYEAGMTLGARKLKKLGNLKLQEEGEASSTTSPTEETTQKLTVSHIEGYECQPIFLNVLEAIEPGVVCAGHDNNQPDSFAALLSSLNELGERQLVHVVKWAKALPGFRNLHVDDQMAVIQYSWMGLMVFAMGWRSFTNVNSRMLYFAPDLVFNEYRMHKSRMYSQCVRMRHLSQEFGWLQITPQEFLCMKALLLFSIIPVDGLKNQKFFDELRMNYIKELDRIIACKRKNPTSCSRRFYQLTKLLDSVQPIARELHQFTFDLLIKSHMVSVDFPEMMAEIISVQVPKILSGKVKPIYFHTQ
Cytochrome P450 3A4 (Homo sapiens), sequence (P08684 whole entry, looked up): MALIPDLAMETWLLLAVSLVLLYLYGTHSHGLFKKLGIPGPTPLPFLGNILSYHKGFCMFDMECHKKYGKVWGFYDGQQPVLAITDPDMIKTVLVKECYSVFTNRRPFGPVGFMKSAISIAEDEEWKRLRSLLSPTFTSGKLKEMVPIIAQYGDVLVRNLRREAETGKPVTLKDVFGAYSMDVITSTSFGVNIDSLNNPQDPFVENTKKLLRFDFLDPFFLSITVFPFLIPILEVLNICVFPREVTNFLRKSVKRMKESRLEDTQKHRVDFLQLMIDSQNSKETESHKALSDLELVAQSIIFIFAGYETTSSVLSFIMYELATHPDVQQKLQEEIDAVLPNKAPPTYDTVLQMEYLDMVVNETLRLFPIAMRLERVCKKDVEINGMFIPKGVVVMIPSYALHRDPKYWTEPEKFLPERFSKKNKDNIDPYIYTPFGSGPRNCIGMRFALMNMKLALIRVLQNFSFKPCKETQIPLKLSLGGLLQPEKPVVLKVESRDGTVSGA

COc1c2ccoc2cc2oc(=O)ccc12
active: Potency [1] 0.0158 µM
inactive: Potency [2] > 46 µM | Potency [3] > 46 µM | Potency [4] | Potency [5] | Potency [6]

CN1CC[C@H](CN2c3ccccc3Sc3ccccc32)C1
inactive: Potency [7] > 11.4 µM | outcome [9] | Potency [4] | outcome [10]
active: Potency [1] 5.01 µM | activity change, negative = inhibition [8] -75.3% | Potency [11] 36.1 µM | Potency (P93_24) 7.08 µM | Potency (PC26) 13.5 µM

CN(C)CCCCCCN(C)C
inactive: outcome [10] | Potency [11] | Potency (CP194) | Potency (CP201) | Potency (CP250) | Potency (P93_24) | Potency (PC26)

COc1ccc2[nH]cc(CCNc3nc(-c4ccccc4OC)nc4ccccc34)c2c1
active: Potency [1] 6.31 µM
inactive: Potency [7] > 11.4 µM | activity change, negative = inhibition [12] 23.7% | outcome [9] | Potency [2] > 46 µM | Potency [3] > 46 µM | Potency [4] | outcome [13]

CC(C)=CCCC(C)CCO (configuration not stated)
inactive: activation [14] 11% and 2.32% | outcome [15]

c1ccc2c(c1)c1cccc3ccc4cccc2c4c31
inactive: outcome [15]

COc1ccc2[nH]cc(CCNc3ncncc3-c3ccccc3C(F)(F)F)c2c1
active: Potency [1] 10 µM
inactive: Potency [7] > 11.4 µM | activity change, negative = inhibition [12] 3.8% | activity change, negative = inhibition [8] -3.73% | outcome [9] | Potency [2] > 46 µM | Potency [3] > 46 µM | Potency [4] | outcome [13]

Cc1cccc([N+](=O)[O-])c1C
inactive: activation [14] 2.99% and 5.65% | outcome [15]

Cc1c(N=C=O)cccc1N=C=O
inactive: activation [14] -8.11% and -0.971% | outcome [15]

COCCn1c(=O)c(-c2cccs2)nc2cnc(N3CCNCC3)nc21
active: Potency [1] 3.98 µM
inactive: Potency [7] > 11.4 µM | Potency [3] > 46 µM | Potency [4] | outcome [13]

C1OCOCO1
inactive: outcome [10] | Potency [11] | Potency (CP201) | Potency (CP250) | Potency (P93_24) | Potency (PC26)

CCCN(CCC)C(=O)SCC
inactive: activation [14] 12.4% and -3.98% | outcome [15]

O=C(Nc1ccccc1)c1ccccc1O
inactive: outcome [15]

CC1=CC(C)(C)Nc2ccccc21
inactive: outcome [13]

c1ccc(Nc2nc(-c3ccoc3)nc3ccccc23)cc1
active: Potency [1] 0.2 µM
inactive: activity change, negative = inhibition [12] 0.696% | activity change, negative = inhibition [8] 2.6% | outcome [9] | Potency [2] > 46 µM | Potency [3] > 46 µM | outcome [13]

S=C1NC=NC2N=CNC12 (configuration not stated)
inactive: outcome [10] | Potency [11] | Potency (CP250) | Potency (P93_24)
active: Potency [5] 3.16 µM | Potency [6] 3.16 µM

CN(C)Cc1ccccc1-c1ccc2ncnc(N(C)C)c2c1
active: Potency [1] 12.6 µM
inactive: activity change, negative = inhibition [12] -1.59% | activity change, negative = inhibition [8] -2.16% | outcome [9] | Potency [2] > 46 µM | Potency [3] > 46 µM | Potency [4] | outcome [13]

C/C=C\c1ccc(OC)cc1
inactive: Potency [5] | Potency [6] | outcome [10] | Potency [11] | Potency (CP194) | Potency (CP201) | Potency (CP250) | Potency (P93_24) | Potency (PC26)

CN1CCN(c2nc(-c3cccnc3)nc3ccccc23)CC1
inactive: Potency [7] > 11.4 µM | activity change, negative = inhibition [12] 5.32% | activity change, negative = inhibition [8] 11.1% | Potency [3] > 46 µM | outcome [13]
active: Potency [1] 3.16 µM
